Bioassay records: PubChem, Sanford-Burnham Center for Chemical Genomics
An excerpt weighted towards active compounds, which were near 4% of everything screened.
Peg3 promoter – Peg3 promoter-driven luciferase inhibitors, primary screen, cell-based, HeLa, luciferase luminescence. HeLa PEG-Prom luciferase reporter, overnight. inhibition, % at 20 µM. 360,000 tested, 1.7% active. AID 588405, 2011;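 active = inhibition of at least 50% at 20 µM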
CF NFkB inh – inhibitors of PAF-induced NF-kB signaling, primary screen, cell-based, GFP fluorescence, uHTS; inhibition, % at 5 µM; KKLEB NF-kB-GFP reporter, GFP fluorescence overnight; AID 588850, 2011; 360,000 tested, 0.86% active;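 active = at least 50% inhibition at 5 µM, scaled per plate between neutral and stimulator controls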;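 also: PAF is a Pseudomonas aeruginosa culture filtrate used as stimulus; plate controls were PAF-stimulated DMSO wells for no effect and unstimulated DMSO wells for full effect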
KKLEB cytotox – cytotoxicity in KKLEB CF airway cells, primary screen, cytotoxicity control for CF NF-kB inhibitor project, cell-based, uHTS, fluorescence assay plates; KKLEB CF airway cells viability, ATPlite luminescence, overnight; hits give low values; cells stimulated with P. aeruginosa culture filtrate; activity change (cytotoxicity), % at 5 µM; 360,000 tested, 0.36% active; AID 602141, 2011;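 active = corrected activity change at or below -50% at 5 µM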
TROY NFkB inh – inhibitors of TROY-driven NF-kB signaling, primary screen, Q293 LMP1-TROYcd cells, NF-kB luciferase, uHTS; Q293 LMP1-TROYcd NF-kB luciferase reporter, 4 h; inhibition, % at 10 µM; 360,000 tested, 0.98% active; AID 1347056, 2019;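 active = compounds whose plate-normalised and pattern-corrected inhibition of the luciferase reporter signal at the single screening dose is 50% or more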
HIF-2a inh – HIF-2a reporter inhibitors, primary screen, luminescence, 786-0 RCC cells. 786-0 RCC cells HIF-2a reporter, luciferase luminescence, overnight. inhibition, % at 18.8 µM. 360,000 tested, 0.72% active. AID 624352, 2012;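 active = inhibition of the luminescence signal of 40% or more relative to plate controls, in a single-dose primary screen at 18.75 µM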
TWEAK Fn14 block – inhibitors of TWEAK-Fn14 signaling, primary screen, luciferase reporter cells, uHTS. TWEAK-stimulated Fn14 reporter cells, luciferase luminescence, 8 h. 360,000 tested, 2% active. inhibition, % at 10 µM; in the data active = inhibition above about 50%
* hit, by the source's call; / = no result shown.

SMILES | Peg3 promoter | CF NFkB inh | KKLEB cytotox | TROY NFkB inh | HIF-2a inh | TWEAK Fn14 block
CCOC(=O)c1cnc2ccccc2c1NCc1ccco1 | -8.9 | -11.5 | -7.3 | -39.0 | -29.5 | -3.9
COc1ccc(NC(=S)/N=C(\N)Nc2nc(C)c3ccc(C)cc3n2)cc1 | 53.0* | -19.8 | -4.6 | 13.5 | -1.6 | 1.1
CCOc1ccc(S(=O)(=O)Nc2cc(SCC(=O)O)c(O)c3ccccc23)cc1 | 19.6 | 91.1* | -40.3 | 54.5* | 0.2 | 31.6
Cc1ccc(C2=NOC(=O)/C2=C\c2ccc(C)o2)cc1 | 36.0 | 0.2 | -3.7 | -29.2 | 41.6* | 5.8
CC(=O)OCC(=O)[C@@]1(O)CC[C@H]2[C@@H]3C[C@H](C)C4=CC(=O)C=C[C@]4(C)[C@H]3[C@@H](O)C[C@@]21C | -12.6 | 77.3* | -10.6 | 5.0 | 29.7 | -7.8
O=C(CCl)Nc1ccc(S(=O)(=O)NC2=NCCCCC2)cc1 | 39.1 | -86.6 | 6.7 | 1.4 | 20.1 | -0.1
CCOCC(=O)Nc1nc2ccc(C)cc2s1 | -282.4 | 22.8 | -9.1 | 5.7 | -229.4 | 20.0
Cc1ccc(C(=O)NCCc2ccccc2)cc1 | 44.6 | -11.0 | -8.2 | 67.1* | 54.5* | 97.3*
Cc1ccc(C)c(S(=O)(=O)N2CCN(C(=O)c3cc(-c4cccs4)nn3-c3ccccc3)CC2)c1 | 42.9 | 31.2 | -9.7 | 33.1 | 22.2 | 63.9*
Cc1ccc(NC(=O)c2cc(C)n(-c3ccccc3)c2C)cc1 | 49.6 | -6.4 | -73.0* | 89.4* | 53.7* | 96.6*
Cc1ccc(-c2nnc(NCc3nc4ccccc4[nH]3)c3ccccc23)cc1S(=O)(=O)N(C)C | 16.5 | 3.5 | -24.4 | 51.6* | 8.3 | 55.4*
O=C(c1ccc(Cl)cc1)c1c[nH]c(C(=O)C(Cl)(Cl)Cl)c1 | 58.4* | -3.2 | 2.1 | -0.1 | -7.0 | 0.1
O=C1NCCc2onc(-c3ccc(Br)cc3)c21 | -105.6 | -20.3 | 6.9 | -5.5 | -154.7 | -2.0
NC(c1csc(NC(=O)Nc2ccccc2)n1)C1CCCCC1 (stereo not drawn) | 47.9 | 19.8 | -3.5 | -12.7 | -10.9 | -2.0
Cc1ccc(Cn2nc(C)c(NC(=O)CSc3nc4c(c(C(F)(F)F)n3)CCc3ccccc3-4)c2C)cc1 | 50.1* | 13.1 | 5.5 | -3.5 | 12.9 | 11.3
CC(/C=C(\NC(=O)c1ccccc1)C(=O)N=Nc1c(O)[nH]c2ccc(C)cc12)=C\c1ccccc1 | 53.4* | 52.7* | -14.5 | -28.7 | 11.0 | 38.4
O=C(O)C1CCC(=O)N1Cc1ccc(F)cc1 (stereo not drawn) | 9.4 | -2.9 | -6.3 | 7.3 | -1.5 | 50.3*
Cc1ccc(-n2c(O)c(C=Nc3ccc4c(c3)OCO4)c3ccccc3c2=O)cc1C | 26.8 | 30.1 | -37.8 | 63.3* | -17.4 | 12.4
CCCCCCNC(=O)OC12CN(C(=O)OC(C)C)N(C(=O)OC(C)C)CC1(O)CN(S(=O)(=O)c1ccc(C)cc1)C2 (stereo not drawn) | 83.7* | -14.3 | -2.4 | 2.0 | -4.3 | 18.5
NNC(=O)c1ccc(CSc2cccc3cccnc23)cc1 | -33.5 | 8.9 | 8.1 | -13.0 | 7.1 | -29.2
Cc1nn(C(=O)CN2C(=O)c3ccccc3C2=O)c(C)c1Br | 12.8 | 5.4 | -0.4 | / | 6.2 | 94.7*
CC(C)NC(=O)N(C)C[C@@H]1Oc2cc(Br)ccc2S(=O)(=O)N([C@@H](C)CO)C[C@H]1C | -8.8 | 13.1 | 2.1 | -10.5 | -1.3 | -10.5
Cc1ccc(CNC(=O)CSc2nc(=O)n3ccc(C)cc3n2)cc1 | 11.9 | -13.6 | 8.0 | -16.9 | 16.1 | 1.3
CCN1C(=NCc2ccc(OC)cc2)N[C@@H](c2ccccc2)C(C(=O)OC)=C1C | -28.8 | -3.2 | 6.1 | -2.4 | -1.2 | -18.8
CCOC(=O)c1ccc(NC(=O)c2ccc(C)c(S(=O)(=O)N3CCOCC3)c2)cc1 | 92.8* | -11.4 | 13.8 | 73.4* | 13.8 | 95.7*
SMILES | Peg3 promoter | CF NFkB inh | KKLEB cytotox | TROY NFkB inh | HIF-2a inh | TWEAK Fn14 block
Cc1cccc(N(Cc2ccccc2)C(=O)c2ccccc2S(C)(=O)=O)c1 | 3.9 | 7.2 | -5.0 | -30.8 | 8.5 | 9.1
O=C(Cc1cccs1)Nc1nc2c(s1)CCCC2 | -223.4 | -6.2 | -9.5 | -17.2 | -226.3 | -90.9
Cc1ccc(CN2C(=O)C(F)(F)Oc3ccc(C)cc32)cc1 | 1.4 | 17.6 | 3.8 | -10.6 | 6.9 | -12.7
Cc1cnc(NC(=O)c2cc3c(s2)CCCC3)s1 | 5.6 | -6.4 | -51.0* | 56.6* | -12.6 | 86.5*
c1ccc2c(c1)OCC(c1csc3ncnc(N4CCCCC4)c13)O2 (stereo not drawn) | 15.7 | 45.5 | -13.0 | 33.0 | 35.2 | 50.5*
O=C1c2ccccc2-c2nnc(-c3ccccc3)cc21 | -31.9 | -1.6 | -12.2 | -20.5 | -76.8 | 71.6*
C[C@H]1CN([C@@H](C)CO)C(=O)CCCn2nncc2CO[C@H]1CN(C)S(=O)(=O)c1cccs1 | -0.4 | 5.9 | -1.6 | -4.6 | 2.7 | 7.0
O=C(COc1ccccc1)NC(=S)Nc1cccc2cc(O)ccc12 | -3.9 | 9.5 | -15.4 | -0.8 | 0.2 | -17.5
CNc1nc2ccccc2n1CC(=O)c1ccccc1 | -61.7 | 5.0 | 0.5 | -37.9 | -114.7 | -14.5
O=C(COc1ccc2c(c1)OCO2)Nc1nccs1 | -46.9 | 2.0 | -5.2 | 34.6 | -35.4 | 66.0*
CC(=O)N(Cc1ccc(F)cc1)C1=C(NCc2ccccc2)C(=O)c2ccccc2C1=O | 109.6* | 92.1* | -52.7* | 37.9 | 67.7* | 50.7*
O=C(O)c1ccc2cc(-c3ccccc3)[nH]c2c1 | 32.9 | -7.6 | 9.6 | 40.5 | 19.7 | 97.8*
Cc1ccccc1-c1cc2nc(NCCc3ccncc3)n(C)c(=O)c2s1 | 11.4 | 12.4 | -6.0 | -4.6 | -38.6 | -2.8
CN(c1ccccc1)c1nc(N)c([N+](=O)[O-])c(Nc2ccccc2)n1 | -8.8 | 47.4 | -23.6 | -33.7 | -28.8 | -5.7
CN(c1ccccc1)S(=O)(=O)c1cccc(C(=O)Nc2nccs2)c1 | -0.6 | 6.0 | 26.9 | 10.2 | 2.6 | 19.7
O=c1[nH]c(CSc2ccccn2)nc2c1oc1ccccc12 | -37.5 | 9.9 | -0.5 | 46.2 | -56.5 | 64.6*
CCCCc1ccc(-c2nn[nH]n2)nc1 | -11.5 | -16.1 | 2.7 | -5.7 | -4.4 | 9.6
COc1ccc(NC(=O)CSc2nc(N)c(C#N)cc2C#N)cc1 | -15.5 | 5.1 | -2.5 | 6.1 | -7.7 | -15.3
COCCn1c(SCC(=O)NNC(=O)c2ccccc2)nc2ccccc2c1=O | 1.4 | -8.4 | -3.1 | 79.5* | 18.7 | 1.3
CC(NC(=O)C1CCCC1)c1ccccc1 (stereo not drawn) | 10.7 | -2.1 | 4.3 | 11.3 | 13.2 | -3.9
O=C(Nc1ccc2c(c1)OCCO2)c1cnc2ccccn2c1=O | -46.9 | -2.9 | -0.1 | -19.7 | -95.1 | 69.6*
CCCCCC1C(C(=O)OCC)C(=O)NC1(C(=O)OCC)C(=O)OCC (stereo not drawn) | 0.7 | -10.8 | -1.7 | -1.4 | 18.2 | -3.9
